Source: PubChem
Compounds with a hit are over-represented: about 4.1% of the library has one in this group of screens.
DAX1 inh-1: DAX1 (NR0B1) inhibition, primary screen; HEK293T StAR-luciferase reporter, SF-1/DAX-1 repression relief; inhibition, % at 6.8 µM; 370,000 compounds, 1.1% hits;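 active = inhibition above the mean over all tested compounds plus 3 SD, cut at about 3.6% in these data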;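 also: 0% = DAX-1 cells with DMSO and 100% = cells lacking DAX-1 with DMSO; higher inhibition means more luminescence from relief of DAX-1 repression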
DAX1 inh-2: inhibits human nuclear receptor DAX1; P51843; HEK293 Gal4-DAX1 luciferase reporter, luminescence; inhibition, % at 6.75 µM; 340,000 compounds, 0.99% hits;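 active = inhibition above the mean over all tested compounds plus 3 SD, cut at about 4.2% in these data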;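 also: 0% = DAX1-transfected cells with DMSO and 100% = empty-vector control cells with DMSO; inhibition shows as a rise in luminescence from relieved DAX1 repression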
Target sequence (P51843 207-470 limits assumed): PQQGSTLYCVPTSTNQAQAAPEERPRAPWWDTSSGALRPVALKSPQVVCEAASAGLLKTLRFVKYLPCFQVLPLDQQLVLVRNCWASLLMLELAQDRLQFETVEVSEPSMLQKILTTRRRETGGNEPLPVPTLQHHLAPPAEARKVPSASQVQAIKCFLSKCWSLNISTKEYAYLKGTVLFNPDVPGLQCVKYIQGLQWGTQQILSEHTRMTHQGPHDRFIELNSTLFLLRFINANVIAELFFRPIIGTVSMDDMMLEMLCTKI
hgDAF-12 ag: activates the H. glycines DAF-12 receptor ligand-binding domain | HEK293 GAL4-hgDAF12 UAS-luciferase reporter, agonist luminescence; normalized to butyrate control | activation, % at 6.8 µM | 370,000 compounds, 1.8% hits;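 active = activation above a cutoff set at the mean of all screened compounds plus 3 SD, cut at about 10% in these data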;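 also: 0% = DMSO wells and 100% = sodium butyrate wells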
ssDAF-12 act: activates DAF-12 receptor from parasite S. stercoralis | HEK293 ssDAF-12/GRIP1 lit1-tk-luc reporter, luminescence; % of 3 µM dafachronic acid response | AID 652126 | 370,000 compounds, 1% hits | activation, % at 6.8 µM;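 active = activation above the mean over all tested compounds plus 3 SD, cut at about 0.9% in these data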;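 also: 0% = DMSO-only wells and 100% = 3 µM delta7-dafachronic acid wells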
hcDAF-12 act: activators of H. contortus DAF-12 nuclear receptor | HEK293 hcDAF-12 lit1-tk-luc reporter, luminescence; 0% DMSO, 100% Δ7-dafachronic acid | activation, % at 6.8 µM | 370,000 compounds, 1.4% hits;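 active = activation above the mean of all tested compounds plus 3 SD, cut at about 5.5% in these data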;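 also: 100% = response to 3 µM Δ7-dafachronic acid high control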
* marks the source's active call; other numbers are inactive results; . = not tested or not shown.

SMILES | DAX1 inh-1 | DAX1 inh-2 | hgDAF-12 ag | ssDAF-12 act | hcDAF-12 act
O=C(O)C1C2CCC(C2)C1C(=O)Nc1ccccc1 (stereo unspecified) | 0 | 4.3* | -1 | -1 | 0
Cc1cccc(NC(=O)CSc2nnc(-c3ccncc3)n2C)c1 | 0 | 0 | 12* | -1 | -1
CN(C)c1c(F)cc(C(=O)NCc2ccccc2)cc1F | 0 | 4.3* | 0 | -2 | -1
CCOc1ccc(C2C(C(=O)c3ccco3)=C(O)C(=O)N2CCN2CCOCC2)cc1 (stereo unspecified) | 0 | 0 | -2 | 0 | 3
CC(C)(C)Nc1nc(Cl)nc(NCCN2CCOCC2)n1 | 0 | 5.4* | 0 | -1 | 0
CC(=O)c1ccc(Nc2ccc(-c3ccccc3C)nn2)cc1 | 2 | 2 | 11* | 0 | 1
COc1ccc2c(CC(=O)OCC(=O)N3CCc4ccccc43)coc2c1 | 0 | -2 | 1 | -1 | 0
Cc1cc(SCC(=O)OCC(=O)N(C)C2CCS(=O)(=O)C2)c(C)cc1Br (stereo unspecified) | 1 | 0 | 2 | -1 | 0
CC1=C(C(=O)Nc2ccc(C)cc2C)C(c2ccc(Cl)cc2)n2nc(C(=O)OC(C)C)nc2N1 (stereo unspecified) | 0 | 4.4* | 0 | -1 | -2
CC1(C)CC(=O)C2=C(C1)Nc1cc3c(cc1C2c1ccc2c(c1)OCO2)OCO3 (stereo unspecified) | 1 | 5.3* | 6 | -1 | 1
Cn1c(O)c(N=NC(=O)c2cc(-c3cccs3)nc3ccccc23)c2ccccc21 | 0 | -1 | 0 | 0 | 2
Cc1ccc(C(=O)Nc2ccc3ccccc3c2)cc1 | 0 | -7 | -2 | -1 | 3
COc1ccc2c(c1)CCC1C2=NN(/C(C)=C\C(C)=O)C1c1ccc(F)cc1 (stereo unspecified) | 0 | -1 | 8 | 0 | 6.0*
Cc1cc(Cl)ccc1OC(C)C(=O)Nc1ccc(C(=O)Nc2ccccc2C(=O)O)cc1 (stereo unspecified) | 1 | 0 | 0 | -1 | -1
O=P(O)(O)c1ccccc1OCCOCCOCCOCCOc1ccccc1P(=O)(O)O | 3 | 4.4* | 7 | 0 | 4
NC(=O)C1CC(=O)N(c2ccc(OCc3ccc(Cl)cc3Cl)cc2)C1 (stereo unspecified) | 0 | -1 | 2 | -1 | -1
Nc1nc(SCn2nnc3ccccc3c2=O)n[nH]1 | 1 | 6.8* | -1 | -2 | 1
O=C(O)c1ccccc1SCC(=O)N1CCc2ccccc21 | 1 | -1 | 3 | 7.6* | 2
Cc1ccc(NC(=S)NC(=O)c2ccccc2)cc1NC(=S)NC(=O)c1ccccc1 | 1 | 1 | 10 | -1 | 6.2*
CC[C@H](C(=O)Nc1ccccc1N1CCCC1)c1ccccc1 | -1 | . | 2 | -1 | -2
S=c1[nH]nc(-c2cc(-c3ccccc3)n[nH]2)n1/N=C/c1ccccc1 | 1 | 7.3* | 4 | -1 | -1
COc1ccc(N(CC(=O)N2CCN(c3ccccc3)CC2)S(=O)(=O)c2ccccc2)cc1 | 1 | 0 | -1 | 0 | 1
CC(=O)Oc1ccc([C@@H]2COc3c(ccc4c3C=CC(C)(C)O4)C2)c(OC(C)=O)c1 | 1 | 4.4* | 5 | -1 | 2
CCN(CC)c1ccc(NC(=O)CSc2nc3ccccc3c(=O)n2-c2ccc(C)cc2)cc1 | -2 | . | 3 | -1 | -3
Nc1nc(SCc2ccccc2)sc1C(=O)N1CCCCC1 | 2 | 3 | 11* | -1 | 4
SMILES | DAX1 inh-1 | DAX1 inh-2 | hgDAF-12 ag | ssDAF-12 act | hcDAF-12 act
Cc1nnc(SCC(=O)N(C)c2ccccc2)n1-n1cccc1 | . | 4.7* | . | . | .
C/C(=N\NC(=O)c1cccc(O)c1)c1ccc(NC(=O)Cc2ccccc2)cc1 | 6.8* | 1 | 10 | 0 | 2
CSc1nsc(SCC(=O)Nc2ccc(O)c(C(=O)O)c2)n1 | 0 | 0 | 1 | 0 | 2
CCCCOCCCNC(=O)C[C@H]1C[C@@]2(C(=O)OC)C(=C[C@H](C3CCCC3)O[C@@H]2C)N(Cc2ccco2)C1=O | 0 | . | 0 | -1 | 0
C=CCOc1cccc(C2C(C(=O)c3ccco3)=C(O)C(=O)N2CCN(CC)CC)c1 (stereo unspecified) | 0 | 4.7* | 4 | -1 | -1
COc1cccc(NC(=S)N2CCN(c3ccc([N+](=O)[O-])cc3)CC2)c1 | 0 | -1 | 2 | 1.1* | 0
Cn1c(Cc2c[nH]c3ccccc23)n[nH]c1=S | 1 | 1 | 1 | 1.0* | 4
C#CCOCCOCCOCCNc1nc(N2CCN(C(=O)Cn3cc(CCCN=C(N)N)nn3)CC2)nc(N2CCN(C(=O)[C@H](CCCCN)n3cc(CCCC)nn3)CC2)n1 | 0 | 1 | 12* | -1 | 0
C/C(=N\NC(=O)c1ccc(Cl)cc1)c1ccccn1 | 1 | 2 | -1 | -1 | 0
CCOC(=O)c1sc(NC(=O)c2cc3ccccc3o2)nc1C | 3 | 1 | 4 | -1 | 1
COCCn1c(NCc2ccco2)nc2c1c(=O)[nH]c(=O)n2C | -1 | -1 | 2 | -1 | -1
COc1ccc(CNC(=O)[C@H](C)NC(=O)C2CCN(C(=O)[C@@H](N)CCSC)CC2)cc1 | 0 | 4.4* | -1 | -2 | -1
O=C(CNS(=O)(=O)c1ccc(Br)s1)N1CCN(c2ccccn2)CC1 | -2 | . | -2 | -2 | -1
Cc1cc(C)cc(OC[C@@H](O)CN2CCC(C(O)(c3ccccc3)c3ccccc3)CC2)c1 | 0 | . | 3 | 0 | 5
COc1ccc(C(=O)Cc2ccc3c(c2)OCO3)c(O)c1 | 3 | 1 | 9 | 1.4* | 4
COC(=O)C1CN(C2CC2)CCS(=O)(=O)N1Cc1cn(Cc2ccccc2)nn1 (stereo unspecified) | -1 | . | 1 | -1 | -1
N#Cc1ccc(C(=O)N/N=C/c2cn(CC(=O)O)c3ccccc23)c(F)c1 | 1 | 0 | 0 | 0 | 5.7*
Cc1cccc(C)c1NC(=O)CN(C)C(=O)c1ccccc1OCc1ccc(F)cc1 | 2 | 1 | 2 | -1 | 1
COc1ccc(Cc2c(-c3ccccc3)nc3c4ccccc4ccn23)c(C)c1 | 0 | . | 9 | 0 | 5.6*
Nn1c(SCC(=O)NC2CCCCC2)nnc1-c1ccco1 | 0 | 0 | 0 | -1 | 0
c1ccc(-c2nccc3ccccc23)cc1 | 0 | -3 | 0 | -1 | 0
CCOC(=O)N1CCN(C(=O)C[C@@H]2C(=O)N3CCCC4=C3[C@@]2(C(=O)OCC)CCC4)CC1 | 0 | . | 1 | -1 | 0
COC(=O)[C@]12C[C@H](CC(=O)NCC3CCCCC3)C(=O)N(Cc3cccc4ccccc34)C1=C[C@H](C1CCCC1)O[C@@H]2C | 0 | . | 6 | 0 | 1
COc1cc(/C=C/c2ccc3cccc(O)c3n2)ccc1O | 0 | 1 | 8 | -1 | 0
O=C(NC(CO)C(=O)OCc1ccccc1)OCc1ccccc1 (stereo unspecified) | 1 | 0 | 3 | -2 | 0
COc1ccc(C2C(C(=O)c3ccccc3)N3c4ccccc4C=CC3C2[N+](=O)[O-])cc1 (stereo unspecified) | 0 | 1 | 4 | 0 | 5
